p-CIP stab down: p/CIP protein destabilization. Q05BA5. F442A p/CIP-EGFP cells, EGFP fluorescence, 16 h. decrease of EGFP signal, % at 10 µM. hit rate 0.01% among 290,000. AID 1984;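 active means EGFP signal decrease of at least 30% at 10 µM or well 3 SD below plate mean, unless failing retest; inactive means the rest, including hits failing retest or dose response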
Hsp70 activator: switches on Hsp70 transcription; AID 1203; activation, % at 10 µM; HeLa Hsp70 promoter luciferase reporter, luminescence; scaled: vehicle 0, proteasome-inhibitor control 100%; hit rate 0.04% among 200,000;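 active means activation above the mean across all tested compounds plus 3 SD, cutoff set per campaign, cut at about 5.5% in these data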
NALP1 yeast inh: blocks the NALP1 inflammasome reconstituted in yeast. inhibition, % at 10 µM. hit rate 0.61% among 280,000. AID 2071. S. cerevisiae NALP1/ASC/caspase-1 growth, X-gal OD620, 72 h; in the data active means inhibition mostly above about 24%, no sharp cut-off; inactive means mostly below about 32%
HSF1 inhib: HSF1 inhibition; NIH3T3-HGL HSE-luciferase, MG132-induced, luminescence 8 h; stronger effect = lower value; activity change, negative = inhibition, % at 7.5 µM (by protocol); hit rate 0.77% among 300,000;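 active means more than half of replicate wells show activity change below -50%, luminescence cut by over half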;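 further: luciferase reports HSF-1 transcriptional activity via heat shock element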
HSP90 inh: inhibitors of HSP90 luciferase refolding in rabbit reticulocyte lysate | luciferase refolding luminescence, 3 h | inhibition, % at 5.6 µM | hit rate 0.91% among 290,000 | AID 1789;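 active means inhibition above the screen-wide mean plus 3 SD, computed separately per campaign, cut at about 16% in these data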;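 further: inhibitors lower the luminescence because luciferase stays unfolded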
HSF-1 act: increases HSF-1 driven luciferase reporter signal | activation, % at 9 µM | hit rate 1.7% among 300,000 | NIH3T3-HGL HSF-1 luciferase reporter, MG132, 8 h; 100% = twice DMSO control signal;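 active means mean replicate activation of at least 50% with a set share of replicates each reaching 50%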
A number is an active result; - = inactive; ? = inconclusive; . = no result given. In the library only some 3.8% were active in any assay of this set; here they are far more common.

SMILES | p-CIP stab down | Hsp70 activator | NALP1 yeast inh | HSF1 inhib | HSP90 inh | HSF-1 act
COc1cccc(Cn2nnc(C(=O)Nc3cc(Cl)ccc3OC)c2N)c1 | - | - | 40 | - | - | -
O=C(NCc1ccc(Cl)cc1)C1CCC(CNS(=O)(=O)c2ccccc2)CC1 (stereo not drawn) | - | . | - | - | - | -
Oc1c(CN2CCN(c3ccccn3)CC2)cc(Cl)c2cccnc12 | - | - | 79 | - | - | -
CCN(c1ccc2c(c1)OCO2)S(=O)(=O)c1cc2c(cc1Br)CCN2C(=O)C1CC1 | . | . | . | - | . | -
CCOc1ccc(NC(=O)C(C)Sc2nnnn2C)cc1 (stereo not drawn) | - | - | - | - | - | -
CC(C)(C)c1ccc(OCCNC(=S)Nc2ccccc2)cc1 | - | - | 30 | - | - | -
Cc1ccc(NC(=O)Nc2ccc(Cl)cn2)cc1 | - | - | - | - | - | 77.3
C=CCc1cccc(/C=C/c2cc(=O)c3ccccc3[nH]2)c1O | - | - | - | - | - | 55
CN1CCN(C(=O)CN2C(=O)COc3ccc(S(=O)(=O)N4CCOCC4)cc32)CC1 | - | . | - | - | - | -
CC1(C)CC(NC(=O)c2sc3cc(Cl)ccc3c2Cl)CC(C)(C)N1 | - | - | - | - | - | -
Cc1ccc(Cn2nnc(C(=O)Nc3cc(C)ccc3C)c2N)cc1 | - | - | - | - | - | 104
OCC1(CCCc2ccccc2)CCN(C2CCSCC2)CC1 | - | - | - | - | - | 74
O=C(CCN1C(=O)S/C(=C\c2ccccc2)C1=O)NC1CCS(=O)(=O)C1 (stereo not drawn) | - | . | - | - | - | -
COc1cccc(NC(=O)Cn2nnc(C(=O)Nc3cc(Cl)ccc3OC)c2N)c1 | - | . | - | - | - | -
C#CCOc1ccc(C2C3=C(CC(C)(C)CC3=O)N(CC(=O)O)C3=C2C(=O)CC(C)(C)C3)cc1OC | - | . | - | - | - | 60
O=C(O)c1ccc(/C=N/Nc2cccc(C(F)(F)F)c2)cc1 | - | - | - | - | - | ?
CC(=Nc1ccc(Br)cc1)c1sc2ccccc2c1O | - | . | - | - | - | 60
Brc1ccc(COn2ccnc2)cc1 | - | - | - | - | - | -
CCCC(=O)Nc1ccc(C#Cc2ccccc2)cc1 | - | - | - | - | - | 61.3
Cc1cc(C)n(-c2ccc(NC(=O)C3CCCCN3C(=O)c3ccc(C)s3)cc2)n1 (stereo not drawn) | - | . | - | - | - | -
Nc1c(-c2ccccc2)c(CSc2nc3ccccc3[nH]2)nn1-c1ccc(Cl)cc1 | - | - | - | - | - | -
CCCC(=O)Nc1ccc(Oc2ccc(NC(=O)CCC)cc2)cc1 | - | - | - | - | - | -
Nc1nonc1-n1nnc(C(=O)N/N=C/c2ccc(OCc3ccccc3)cc2)c1CNc1ccccc1 | - | . | - | - | - | -
C/C(=N\Nc1cccc2cccnc12)c1ccc[nH]1 | - | - | - | - | - | 63
Cc1sc2c(c1C)CN(CCN1CCOCC1)CN2C(=O)c1ccccc1 | - | - | - | - | - | -
SMILES | p-CIP stab down | Hsp70 activator | NALP1 yeast inh | HSF1 inhib | HSP90 inh | HSF-1 act
CCN1CCN(C(=O)c2ccc(COc3ccc(Cl)cc3)o2)CC1 | - | - | - | - | - | -
Cc1ccc(NC(=O)Nc2ccc(Cl)c(Cl)c2)nc1 | - | . | - | - | - | 53.5
CN1C(=O)C2C(c3ccc(N(C)C)cc3)=NN(Cc3ccccc3)C2C1=O (stereo not drawn) | - | - | - | - | - | 75.1
Cc1cc(Nc2ccccc2)nn1C(=O)c1ccccc1 | - | - | - | - | - | -
Cc1cccc(NC(=S)NCC23C=CC(O2)C2C(=O)N(c4ccc(Cl)cc4)C(=O)C23)c1 (stereo not drawn) | - | - | - | - | - | 98
c1ccc2c(c1)OCC(c1csc3ncnc(N4CCOCC4)c13)O2 (stereo not drawn) | - | - | - | -56.6 | - | -
CCOC(=O)c1sc2nc(C)nc(NCc3ccccc3)c2c1C | - | . | - | - | - | -
Cc1cccc(C)c1NC(=O)N1C(C(=O)O)CSC1C(=O)O (stereo not drawn) | - | - | - | -88 | - | -
CCOC(=O)c1ccc(NCCc2ccc(OC)c(OC)c2)c(N)c1 | - | . | - | - | - | -
Clc1ccccc1/C=N/NC1=Nc2cccc3cccc1c23 | - | - | - | - | - | -
CC(C)[C@H](NC(=O)N1c2ccccc2NC(=O)[C@@H]1C(C)C)C(=O)N1CCC[C@H]1C(=O)O | - | . | - | - | - | -
Nc1ccc(C(=O)N/N=C\c2ccc(OC(=O)c3ccccc3Cl)cc2)cc1 | - | . | - | - | - | -
COc1cc(NC(=O)c2cccs2)c(C(=O)OCC(=O)c2cc(C)n(-c3ccc(F)cc3)c2C)cc1OC | - | - | - | -64.4 | - | -
CCOc1cc(S(=O)(=O)NCCCn2ccnc2)ccc1Cl | - | . | - | - | - | -
COc1ccc(S(=O)(=O)N2CCC(C(=O)NC3CC(C)(C)NC(C)(C)C3)CC2)cc1 | - | . | - | - | - | -
Cc1ccc(C)c(Cn2c(CN(C)Cc3ccccc3)nc3c2c(=O)n(C)c(=O)n3C)c1 | - | - | 40 | - | - | -
O=C(CN1C(=O)c2ccccc2S1(=O)=O)Nc1ccccc1 | - | - | - | -65.2 | - | -
N#CCCn1cc(/C=N/NC(N)=S)c(-c2ccc(-c3ccccc3)cc2)n1 | - | - | - | - | - | -
Cc1cc(C(=O)NCc2ccc(Cl)cc2)n(-c2ccccc2)n1 | - | . | - | -68 | - | -
O=C(CCNC(=O)c1ccco1)NCCc1ccc(Cl)cc1 | - | . | 38 | - | - | -
Cc1ccsc1C(=O)NCCc1ccc(S(N)(=O)=O)cc1 | - | . | - | - | - | -
CC(C)(C)c1nc(SCC(=O)Nc2ccc(N3CCOCC3)cc2)c2ccccc2n1 | - | - | - | - | - | 58.4
COc1ccccc1C1=Nn2c(COc3ccccc3)nnc2SC1 | - | - | - | - | - | -
CC(C)N(Cc1ccccc1)C(=O)COC(=O)/C=C/c1cnc2ccccc2n1 | - | - | - | - | - | 63
Cc1ccc(S(=O)(=O)N(C)c2c(C)ccc(S(=O)(=O)N3CCN(C)CC3)c2C)cc1 | - | - | - | -60.5 | - | -
SMILES | p-CIP stab down | Hsp70 activator | NALP1 yeast inh | HSF1 inhib | HSP90 inh | HSF-1 act
COc1cc(NC(=O)CSc2nnnn2-c2ccccc2)cc(OC)c1OC | - | - | . | -64.2 | - | -
CC(C)C(NC(=O)OCc1ccccc1)C(=O)NC1CCCCC1 (stereo not drawn) | - | - | - | - | - | -
O=C(NCCCN1CCCCCC1)c1ccc(CS(=O)(=O)Cc2ccccc2F)o1 | - | - | - | . | - | .
CC1=CC(=O)C(C(C)C)=C/C1=N/OS(=O)(=O)c1ccccc1 | - | . | - | - | - | 83
CCOc1cc([N+](=O)[O-])cc(/C=C2/NC(=O)N(Cc3ccccc3F)C2=O)c1O | - | - | - | - | - | 135
Cc1ccc(-c2ccc(=O)[nH]n2)cc1 | - | - | - | - | - | 55
CCCn1c(SCc2nc3ccccc3s2)n[nH]c1=O | - | - | 33 | - | - | -
